According to paper PMC11024108:

Target: AP-2 complex subunit beta (UniProt Q9DBG3)
Experiment: cross-link between two proteins; cross-linking mass spectrometry

Chain of AP-2 complex subunit beta (Q9DBG3 whole entry, one chain of several): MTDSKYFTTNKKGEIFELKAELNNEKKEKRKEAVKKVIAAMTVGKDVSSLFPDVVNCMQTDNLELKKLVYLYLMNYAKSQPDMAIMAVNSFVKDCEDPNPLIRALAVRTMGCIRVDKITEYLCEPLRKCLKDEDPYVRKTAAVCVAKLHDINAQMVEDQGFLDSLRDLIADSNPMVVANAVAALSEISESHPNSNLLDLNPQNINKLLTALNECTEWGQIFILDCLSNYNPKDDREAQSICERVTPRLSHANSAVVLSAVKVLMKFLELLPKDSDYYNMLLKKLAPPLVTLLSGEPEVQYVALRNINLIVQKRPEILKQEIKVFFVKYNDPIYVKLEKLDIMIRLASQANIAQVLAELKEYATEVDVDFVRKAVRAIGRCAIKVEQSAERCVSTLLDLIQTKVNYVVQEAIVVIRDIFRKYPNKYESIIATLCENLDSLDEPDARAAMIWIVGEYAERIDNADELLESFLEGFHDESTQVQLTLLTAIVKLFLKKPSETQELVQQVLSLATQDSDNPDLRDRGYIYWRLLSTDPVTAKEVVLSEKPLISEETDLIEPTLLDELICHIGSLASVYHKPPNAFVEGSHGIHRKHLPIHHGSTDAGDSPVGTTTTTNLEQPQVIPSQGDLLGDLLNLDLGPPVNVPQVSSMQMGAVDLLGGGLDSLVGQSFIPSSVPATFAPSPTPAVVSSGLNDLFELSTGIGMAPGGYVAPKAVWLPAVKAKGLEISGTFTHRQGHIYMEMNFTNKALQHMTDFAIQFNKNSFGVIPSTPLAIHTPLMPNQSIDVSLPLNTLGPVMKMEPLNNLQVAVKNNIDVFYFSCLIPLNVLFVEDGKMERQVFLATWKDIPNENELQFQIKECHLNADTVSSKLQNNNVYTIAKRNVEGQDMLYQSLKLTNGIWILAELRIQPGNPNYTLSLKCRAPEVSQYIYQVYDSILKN

Substance	listed as a hit
SH3-containing GRB2-like protein 3-interacting protein 1, Q8VD37	yes
Adaptin ear-binding coat-associated protein 1, Q9CR95	yes
AP-2 complex subunit alpha-1, P17426	yes
AP-2 complex subunit mu, P84091	yes

Target: Alpha-internexin (UniProt P46660)
Experiment: as above

Chain of Alpha-internexin (P46660 whole entry): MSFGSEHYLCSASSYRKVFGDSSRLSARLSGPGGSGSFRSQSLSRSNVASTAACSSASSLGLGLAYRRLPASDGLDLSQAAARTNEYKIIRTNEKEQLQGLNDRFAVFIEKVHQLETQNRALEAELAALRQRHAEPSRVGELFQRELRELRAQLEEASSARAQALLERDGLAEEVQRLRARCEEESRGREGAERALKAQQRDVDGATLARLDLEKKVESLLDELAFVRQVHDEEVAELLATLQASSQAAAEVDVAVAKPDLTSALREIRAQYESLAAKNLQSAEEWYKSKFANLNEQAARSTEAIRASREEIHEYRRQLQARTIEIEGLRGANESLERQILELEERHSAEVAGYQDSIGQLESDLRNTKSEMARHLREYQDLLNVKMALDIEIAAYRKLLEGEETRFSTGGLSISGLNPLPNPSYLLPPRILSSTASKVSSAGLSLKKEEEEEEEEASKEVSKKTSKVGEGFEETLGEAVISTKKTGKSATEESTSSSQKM

Substance	listed as a hit
Neurofilament medium polypeptide, P08553	yes
Neurofilament light polypeptide, P08551	yes
Neurofilament heavy polypeptide, P19246	yes
